Measured potencies and affinities stand elsewhere. Values without a mark were called inactive. The rule behind the calls is not given here.
Experiment: A549 cell cytotoxicity, dose response, cytotoxicity control, plate reader, cherry-pick, antagonist series (AID 743412)
Details: series mostly up to 26 µM; activity change, negative = cytotoxicity: at the top concentration
For COc1cccc(-c2ccc(C3[C@@H]4CN(C(=O)C5CC5)C[C@H]3N4)cc2)c1 (some centres undefined), the “activity change, negative = cytotoxicity” value was -1.26%. With O=C(Nc1cccc(C(=O)O)c1)Nc1ccc2c(c1)OCO2 the “activity change, negative = cytotoxicity” value was 2.65%. For Cc1ccc2nc(-c3ccc(Br)cc3)cn2c1, the “activity change, negative = cytotoxicity” value was -0.856%. With Nc1ccc(-c2nc3ccc(C(=O)O)cc3s2)cc1 the “activity change, negative = cytotoxicity” value was 1.52%.

Experiment: HepG2 cell cytotoxicity, dose response, cytotoxicity control, plate reader, cherry-pick, antagonist series (AID 743416)
Details: series mostly up to 26 µM; activity change, negative = cytotoxicity: at the top concentration
For COc1cccc(-c2ccc(C3[C@@H]4CN(C(=O)C5CC5)C[C@H]3N4)cc2)c1 (some centres undefined), the “activity change, negative = cytotoxicity” value was 8.14%. In the case of O=C(Nc1cccc(C(=O)O)c1)Nc1ccc2c(c1)OCO2, the “activity change, negative = cytotoxicity” value is reported as 45.7%. With Cc1ccc2nc(-c3ccc(Br)cc3)cn2c1 the “activity change, negative = cytotoxicity” value was 54.1%. In the case of Nc1ccc(-c2nc3ccc(C(=O)O)cc3s2)cc1, the “activity change, negative = cytotoxicity” value is reported as -2.24%. With Cn1nnnc1Sc1ncnc2scc(-c3cccc(Br)c3)c12 the “activity change, negative = cytotoxicity” value was -105%.
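Note: 0% = neutral control wells and -100% = positive control wells.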
